From PubChem BioAssay AID1822 (The Scripps Research Institute Molecular Screening Center, 2009) come the findings set out here.

Each structure is given as a SMILES string. Screen size: about 290,000 compounds; about 3,500 (1.2%) were called active.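 Rule for the calls: active = inhibition above the campaign mean inhibition over all tested compounds plus 3 SD (cut at about 28% in these data); inactive = the rest.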 The entries come from a sample that favours actives as a whole.

The test deals with M18 aspartyl aminopeptidase (Plasmodium falciparum 3D7). In words: PfM18AAP inhibitors, malaria aminopeptidase, primary screen, biochemical, QFRET, recombinant enzyme (AID 1822).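 Note: 0% = plate median of test compound wells and 100% = 2 mM ZnCl2.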 As to conditions: H-Glu-NHMec fluorogenic cleavage, at 7.35 µM, stronger effect = higher value.
In the case of `COc1ccc(C(=O)Nc2c(N)nc(SCC(=O)Nc3ccc(C(C)=O)cc3)[nH]c2=O)cc1`, the inhibition – broadly, the change of the read-out against control, counted positive when it falls – was 7.68% (inactive).

`CCn1ccnc1CNC(=O)CC1C(=O)NCCN1Cc1ccc(F)cc1Cl` (configuration not stated): the inhibition was 33.7% (active).

On to `CC1=C(C)C(=O)OC(C(C)C2CCC3C4CC=C5CC(OC6OC(COC7OC(CO)C(O)C(O)C7O)C(O)C(O)C6O)CC(O)C5(C)C4CCC23C)C1` (configuration not stated), for which the inhibition is 3.15% (inactive).

On to `COc1ccc(C(=O)NC(C)Cn2nc(C)cc2C)cc1OC1CCN(C(C)=O)CC1` (configuration not stated), for which the inhibition is 2.44% (inactive).

With `CCOC(=O)c1cccc(NS(=O)(=O)c2c(C(=O)N3CCCCCC3)c(C)n(C)c2C)c1`, the inhibition is 0.1% (inactive).

Regarding `COc1ccc(Br)cc1/C=N/n1c(C)nnc1C`, the inhibition was 0.59% (inactive).

For the molecule `COc1ccccc1C(=O)N(C1=NC(C)CS1)c1ccc(Cl)cc1` (configuration not stated), the inhibition was -8.55% (inactive).

For the molecule `CCCC(C(=O)NC1CCCC1)N(C(=O)Cn1nnc(-c2ccc(C)o2)n1)c1cccc(O)c1` (configuration not stated), the inhibition was -0.55% (inactive).

Turning to `COc1ccccc1N1CCN(C(=O)CSc2ncnc3c2cnn3-c2ccc(C)c(C)c2)CC1`, the inhibition is -5.63% (inactive).

As for `COc1ccc2nc(Nc3nc(-c4ccncc4)cs3)sc2c1`, the inhibition was -1.76% (inactive).

As for `O=C(CN(Cc1ccccc1)C(=O)CCC(=O)Nc1ccccn1)NCCc1ccccc1`, the inhibition was 0.21% (inactive).

In the case of `Cc1ccc(C2Nc3cccc4cccc(c34)N2)cc1`, the inhibition was 19.1% (inactive).

As to `O=C(N/N=C/c1c[nH]c2ccccc12)c1ccccc1O`, the inhibition was 9.89% (inactive).

As to `CSc1ccc(CNC(=O)c2ccc(NC(=O)C3=CSCCO3)cc2)cc1`, the inhibition is 6.37% (inactive).

With `Cc1ccc(-c2noc(CN3CCN(Cc4ccccc4)CC3)n2)cc1`, the inhibition is -2.79% (inactive).

For `O=C(CN1CCOC1=O)N1CCCC(Nc2ccc(F)c(F)c2)C1` (configuration not stated), the inhibition is -0.1% (inactive).

As to `COc1cc(/C=C2/C(=O)NN(c3cccc(Cl)c3)C2=O)cc(Br)c1O`, the inhibition was 32.2% (active).

Take `NNc1nc2c(Cl)cccc2s1`: the inhibition is 28.1% (active).

With `Cc1cc2oc(=O)cc(CN(C)Cc3ccc(OC(F)F)cc3)c2cc1Cl`, the inhibition was -5.26% (inactive).

As to `Cc1cc(NC(=O)CCC(=O)N(CC(=O)NC2CCCC2)c2ccc(F)cc2)no1`, the inhibition is 1.92% (inactive).

Consider `COc1cccc(COc2ccc(N(C)S(=O)(=O)c3ccccc3)cc2)c1`, for which the inhibition is 4.14% (inactive).

In the case of `Cc1[nH]n(-c2ccccc2)c(=O)c1/C=N/NC(=O)c1ccoc1C`, the inhibition is -3.48% (inactive).

Regarding `CCOC(=O)c1c(NC(=S)NC(=O)c2ccco2)sc2c1CCCC2`, the inhibition is 6.75% (inactive).

Turning to `CCOC(=O)C1CCN(c2c(Nc3cc(C)cc(C)c3)c(=O)c2=O)CC1`, the inhibition is -6.21% (inactive).

For the molecule `O=C(NCCCn1ccnc1)c1cc(-c2ccccc2)on1`, the inhibition is -9.41% (inactive).

On to `O=[N+]([O-])c1ccc(N2CCN(c3ccc(O)cc3)CC2)c(Cl)c1`, for which the inhibition was 36% (active).

As for `COc1cccc(/C=N/Nc2ccc(Cl)nn2)c1`, the inhibition is 18.6% (inactive).

With `COc1cc(Nc2nc3ccc(Cl)cc3n3cnnc23)cc(OC)c1OC`, the inhibition was -5.42% (inactive).

For the molecule `O=C(N/N=C/c1c[nH]c2ccccc12)c1cc2ccccc2o1`, the inhibition is -7.84% (inactive).

Take `S=C(Nc1cccnc1)Nc1ccccn1`: the inhibition is 11.1% (inactive).

As for `COc1ccc(NS(=O)(=O)c2cc(C(=O)Nc3ccccc3C(=O)O)ccc2C)cc1`, the inhibition is 1.9% (inactive).

Consider `N=c1c2c3c(sc2ncn1N)CCCCC3`, for which the inhibition is -3.67% (inactive).

On to `COc1cc(NC(=O)C2=CC(c3ccco3)=NS(=O)(=O)N2C)cc(OC)c1OC`, for which the inhibition was 3.32% (inactive).

`COc1ccc(CNC(=O)CN(C(=O)c2csnn2)c2cnc3ccccc3c2)cc1`: the inhibition is 3.77% (inactive).

Consider `Cc1ccc(-c2noc(CC(c3ccccc3)c3ccccc3)n2)cc1`, for which the inhibition was 34.4% (active).

Take `CNC(=O)c1c(NC(NC(=O)c2ccco2)C(=O)c2ccc(Cl)cc2)sc2c1CCCC2` (configuration not stated): the inhibition was 35% (active).

With `O=S(=O)(c1ccc(Cl)cc1)c1nc(-c2ccccc2F)oc1NCCN1CCOCC1`, the inhibition was 1.96% (inactive).

`NC(=S)N/N=C/c1coc2cc(Cl)ccc2c1=O`: the inhibition was 50.2% (active).

In the case of `Cc1ccc(N2C(=O)C3C4C=CC(CC4)C3C2=O)cc1Br` (configuration not stated), the inhibition was -1.4% (inactive).

Consider `CSC(=S)N/N=C/c1c[nH]c2ccccc12`, for which the inhibition was 9.14% (inactive).

For `O=C(N/N=C/c1ccco1)c1ccc(C(=O)N/N=C/c2ccco2)o1`, the inhibition was 6.04% (inactive).

On to `NC(=O)c1c(NC(=O)CSc2nnc(-c3ccco3)n2N)sc2c1CCCC2`, for which the inhibition was 34.4% (active).

As to `O=C(CN1C(=O)c2cccnc2Oc2ccc(Cl)cc21)Nc1ccc(F)cc1`, the inhibition is -4.17% (inactive).

Take `O=S(=O)(c1ccc(Cl)cc1)N1CCCN(c2ccc(C(F)(F)F)cn2)CC1`: the inhibition was -1.37% (inactive).

Take `COc1ccc(CN2CCN(C(=O)CCC(=O)Nc3nnc(C(C)C)s3)CC2)cc1F`: the inhibition was 0.79% (inactive).

As for `COc1ccc(/C(O)=C2\C(=O)C(=O)N(Cc3ccco3)C2c2ccc(OC)cc2OC)cc1` (configuration not stated), the inhibition was 8.22% (inactive).

With `COc1cc(/C=N/Nc2nc3ccccc3s2)ccc1O`, the inhibition is 4.41% (inactive).

Take `C[C@H](C(=O)CC(=O)OC(C)(C)C)[C@H](O)c1ccc(C(F)(F)F)cc1`: the inhibition was 2.4% (inactive).

In the case of `FC(F)(F)C1CCCN(c2nsc3ccccc23)C1` (configuration not stated), the inhibition was 76.9% (active).

On to `Cc1ccnc(NC(=O)C2CCN(S(=O)(=O)c3c(C)c(C)cc(C)c3C)CC2)c1`, for which the inhibition was 3.42% (inactive).

`O=c1[nH]c(=S)[nH]c2[nH]c(=S)[nH]c12`: the inhibition is 43.7% (active).

Take `O=C(COc1ccccc1Cl)N1CCCCCCC1`: the inhibition is 5.5% (inactive).

Consider `Cc1ccc(C)c(NC(=O)CCC(=O)NNC(=O)c2cccs2)c1`, for which the inhibition was -0.77% (inactive).

Regarding `[2H]C(CCOS(N)(=O)=O)c1ccccc1` (configuration not stated), the inhibition was -1.1% (inactive).

Turning to `Cc1ccc(-c2nc3ccccc3[nH]c2=O)cc1`, the inhibition is -7.7% (inactive).

For the molecule `CC(/C=C/C1(O)C(C)CC(=O)CC1(C)C)OC1OC(CO)C(O)C(O)C1O` (configuration not stated), the inhibition was 49.9% (active).

Take `COc1ccc(C)cc1Nc1nc(-c2c(C)[nH]c3ccccc23)cs1`: the inhibition was -5.8% (inactive).

For `COc1cccc(C(=O)Nc2nnc(S(=O)(=O)N3CCOCC3)s2)c1`, the inhibition is 1.13% (inactive).

Regarding `O=C(NCc1ccncc1)C1CCN(C(=O)c2cccc(Cl)c2)CC1`, the inhibition was -1.77% (inactive).

`Cc1cc(NC(=O)CSc2nnc(-c3ccc(Cl)s3)o2)no1`: the inhibition was 21.4% (inactive).

Regarding `N#Cc1ccc(CSc2ncccn2)cc1`, the inhibition was 0.4% (inactive).

For `O=C(CN1CCN(c2cccc(Cl)c2)CC1)Nc1ccc(S(=O)(=O)N2CCOCC2)cc1`, the inhibition is -3.74% (inactive).

Take `O=C(NC1CCCC1)C(c1ccc(Cl)cc1)N(C(=O)c1csnn1)C1CC1` (configuration not stated): the inhibition is -2% (inactive).

As to `COc1ccc(OC)c(/C(C)=N\NC(=O)c2cc3cc(Cl)ccc3n2C)c1`, the inhibition is 3.86% (inactive).

As for `O=C(Nc1cccc(O)c1)c1ccc(C(=O)c2ccccc2)o1`, the inhibition is -0.92% (inactive).

Take `CCOc1ccccc1NC(=O)CCc1nnc2ccc(NCc3ccco3)nn12`: the inhibition was 21.1% (inactive).

`O=C(Nc1sc2c(c1C(=O)O)CCC2)c1ccccc1F`: the inhibition is -1.52% (inactive).

Regarding `COc1cccc2sc(Nc3nc(C)c(C(C)=O)s3)nc12`, the inhibition was 7.92% (inactive).

On to `C=CCSc1nc2c(c(=O)[nH]c(=O)n2C)n1Cc1ccccc1`, for which the inhibition is -7.79% (inactive).

With `Cc1cc(C)nc(Nc2cc([N+](=O)[O-])ccc2C)n1`, the inhibition was -2.82% (inactive).

`CC(C)Cn1c(=O)c2ccccc2n2c(CCC(=O)NCc3ccccn3)nnc12`: the inhibition was -6.62% (inactive).

For `Cc1ccc(Cl)cc1-c1ccc(/C=N/n2cnnc2)o1`, the inhibition was 32.8% (active).

Turning to `Cc1ccsc1/C=N/n1c(=S)[nH]nc(C)c1=O`, the inhibition was 2.51% (inactive).

In the case of `CC(C)(C)SCCSC1=CC(=O)CC(c2ccccc2)C1` (configuration not stated), the inhibition is -7.92% (inactive).

As for `CC(=O)N/N=C/c1cc2c(cc1[N+](=O)[O-])OCO2`, the inhibition was 6.95% (inactive).

Regarding `Cc1cc(N2CCN(c3ccccc3)CC2)nc(N2CCOCC2)n1`, the inhibition was -12.7% (inactive).

`COc1ccc(CCNC(=O)CN2C(=O)COc3ccc(S(=O)(=O)N4CCCC4)cc32)cc1OC`: the inhibition is 0.73% (inactive).

As to `CCN1/C(=C/c2ccc3ccc(C)cc3[n+]2CC)Sc2ccccc21`, the inhibition was -2.79% (inactive).

`Cc1cc(F)ccc1N1CCC(N2CCN(C)C(CCO)C2)CC1` (configuration not stated): the inhibition is -5.24% (inactive).

As for `COC(=O)C1CCN(C(=O)c2ccc3oc(Cc4ccc(Cl)cc4)nc3c2)CC1`, the inhibition was 6.38% (inactive).

Take `CCOc1ccc(C2C(C#N)=C(N)N(N(C)C)C3=C2C(=O)CCC3)cc1` (configuration not stated): the inhibition was 8.27% (inactive).

`Nc1c(C(=O)c2cccs2)sc2nsc(SCCN3CCCCC3)c12`: the inhibition was 28.8% (active).

Take `COc1ccccc1C(=O)Nn1cnnc1`: the inhibition is 18.1% (inactive).

Regarding `Cc1cc(N/N=C/c2ccccc2F)c2ccccc2n1`, the inhibition was 3.64% (inactive).

`ClC1(Cl)CC1CSc1ncn[nH]1` (configuration not stated): the inhibition was 34.4% (active).

With `COc1cc(/C=C2/C(=O)NN(c3ccc(F)cc3)C2=O)cc([N+](=O)[O-])c1O`, the inhibition was 9.62% (inactive).

With `CC1CCN(C(=S)c2ccc(-c3ccc(Cl)cc3Cl)o2)CC1`, the inhibition is 4.16% (inactive).

Regarding `O=C(c1ccc[nH]c1=S)N1CCN(S(=O)(=O)c2ccc(Br)cc2Cl)CC1`, the inhibition is 29.6% (active).

On to `c1ccc2c(c1)OCC(c1nn3cnnc3s1)O2` (configuration not stated), for which the inhibition was 55.2% (active).

With `CCOC(=O)NNc1cc(C(F)(F)F)ccn1`, the inhibition was 49.5% (active).

As for `CCN(CC)c1ccc2oc(=O)c(C)nc2c1`, the inhibition is 55.5% (active).

On to `Cc1cccn2c(=O)c3cc(C(=O)NCC4CCCO4)c(=N)n(Cc4ccc(F)cc4)c3nc12` (configuration not stated), for which the inhibition was 5.3% (inactive).
